PubChem BioAssay
The source made the active and inactive calls.

Experiments:
Albumin (Bos taurus) = Albumin (Bos taurus) (UniProt P02769); test: compounds binding labelled BSA control protein – biochemical, small-molecule microarray, Alexa647 label, 635/667 nm fluorescence, artefact control for SMM control protein annotation, profiling panel (AID 1118); settings: BSA-A647 binding, fluorescence 635 nm, higher = more signal;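 also: score merges 667 nm emission intensity and signal-to-noise per printed compound spot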
[1] = probe aXIP binding to arrayed compounds – biochemical, NeuroSMM set, 635/667 nm fluorescence, primary screen (AID 1119); settings: small-molecule microarray, higher = more signal, called active from +8 up or from −8 down;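 also: probe is the protein aXip251-270 applied at 1 µg/mL to compound-printed slides; binding of probe to printed compounds measured as 667 nm fluorescence plus signal to noise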
[2] = probe aNOTCH3 binding on compound microarray – biochemical, small-molecule microarray, 635/667 nm fluorescence, primary screen (AID 1120); settings: higher = more signal;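 also: probe is a biotin-tagged antibody raised against NOTCH3 rather than NOTCH3 protein; score merges spot fluorescence near 667 nm with spot signal to noise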
[3] = probe aNOTCH2 binding on compound microarray – biochemical, small-molecule microarray, 635/667 nm fluorescence, primary screen (AID 1121); settings: higher = more signal;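 also: score merges feature fluorescence read at 667 nm with its signal to noise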
[4] = biological target: Carbonic anhydrase 2 (Homo sapiens) (UniProt P00918); test: compounds binding carbonic anhydrase 2 – biochemical, small-molecule microarray, Alexa647-labelled CAII, profiling panel (AID 1122); settings: CAII-A647 binding fluorescence, higher = more signal
[5] = COS7 lysate on small-molecule microarray, probe aHis, 635 nm (AID 1123); settings: COS7 cell lysate, fluorescence, higher = more signal;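 also: z-score combines 667nm fluorescence intensity with signal-to-noise per printed compound spot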
[6] = probe aLAP1 signal on lysate-treated microarray – cell lysate, small-molecule microarray, COS7 lysate, primary screen (AID 1124); settings: probe aLAP1, fluorescence, higher = more signal;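 also: lysate comes from COS7 cells expressing LAP1 and is applied at 0.3 µg/mL; score merges spot fluorescence near 667 nm with signal-to-noise over triplicate slides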
Sam68 (KHDRBS1) = test: compounds binding KHDRBS1 protein – biochemical, small-molecule microarray, 635 nm fluorescence, primary screen (AID 1125); settings: higher = more signal;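 also: score merges 667 nm channel intensity with signal to noise over triplicate slides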
[7] = test system: Chordin-like protein 2 (CHRDL2); test: compounds binding chordin-like 2 – biochemical, small-molecule microarray, 635 nm fluorescence, primary screen (AID 1126); settings: fluorescence 635 nm, higher = more signal;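 also: printed compound slides probed with Chrdl2 protein at 4 µg/mL for 1 h at 4 C; score merges 667 nm emission intensity with signal to noise over three replicate slides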
[8] = biological target: Concanavalin-A (Canavalia ensiformis) (UniProt P02866); test: compounds binding concanavalin A lectin – biochemical, small-molecule microarray, Alexa647 label, 635 nm, artefact control for SMM control protein annotation, primary screen (AID 1127); settings: ConA-A647 binding fluorescence, higher = more signal;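 also: z combines 667 nm emission intensity with signal-to-noise across three replicate slides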
[9] = compounds binding Alexa647 anti-His antibody – biochemical, small-molecule microarray, 635 nm fluorescence, artefact control for SMM control protein annotation, primary screen (AID 1128); settings: higher = more signal;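 also: score merges feature fluorescence with signal-to-noise for each printed compound spot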
[10] = test system: Human papillomavirus type 1a E7 protein (residues 1-88); test: HPV1a E7 small-molecule binders, primary screen, biochemical, small-molecule microarray, residues 1-88, 635 nm (AID 1129); settings: small-molecule microarray binding, fluorescence 635 nm; higher = more signal
[11] = biological target: Focal adhesion kinase 1 (Homo sapiens) (UniProt Q05397); test: PTK2 protein binding on printed compound slides – biochemical, small-molecule microarray, 635/667 nm fluorescence, BSA, DTT, primary screen (AID 1130); settings: 635 nm fluorescence, higher = more signal;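 also: composite of spot emission at 667 nm and signal to noise over triplicate slides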
[12] = test system: Fibrinogen (Alexa647-labelled); test: Alexa647-fibrinogen binding to printed small molecules – biochemical, small-molecule microarray, 635/667 nm fluorescence, artefact control for SMM control-protein annotation, profiling panel (AID 1131); settings: fibrinogen-A647 binding fluorescence, higher = more signal;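 also: z-score merges 667 nm fluorescence with per-spot signal-to-noise over triplicate slides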
[13] = biological target: Follistatin (Homo sapiens) (UniProt P19883); test: FST protein binding to printed compounds – biochemical, small-molecule microarray, 635/667 nm fluorescence, primary screen (AID 1132); settings: 635 nm fluorescence, higher = more signal
[14] = biological target: Fibroblast growth factor 2 (Homo sapiens) (UniProt P09038); test: basic fibroblast growth factor binding to printed compounds – biochemical, small-molecule microarray, 635/667 nm fluorescence, primary screen (AID 1133); settings: FGF2, fluorescence 635/667, higher = more signal
[15] = JC-1 mitochondrial potential readout, lung cancer cells – cell-based, A549, JC-1 fluorescence, basal, 24 h, 100 nL, profiling panel (AID 1138); settings: higher = more signal;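 also: A549 lung adenocarcinoma cells under basal conditions with no added stimulus; test concentration not given here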
Lefty1 = Lefty1 protein binding to printed compounds – biochemical, small-molecule microarray, 635/667 nm fluorescence, primary screen (AID 1139); settings: fluorescence 635/667, higher = more signal
[16] = test system: wheat germ agglutinin (Triticum aestivum), Alexa647-labelled; test: Alexa647-WGA lectin binding to printed small molecules – biochemical, small-molecule microarray, 635/667 nm fluorescence, artefact control for SMM control-protein annotation, profiling panel (AID 1140); settings: WGA-A647 binding, 635 nm fluorescence, higher = more signal;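 also: score merges 667 nm feature emission with signal to noise over triplicate slides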
[17] = biological target: Luciferin 4-monooxygenase (Photinus pyralis) (UniProt P08659); test: inhibition of purified Photinus pyralis luciferase – biochemical, luminescence, purified enzyme, 2006 set, primary screen (AID 1141); settings: purified firefly luciferase, SteadyGlo luminescence, 30 min; higher = more signal, called active from +8 up or from −8 down;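 also: cell-free assay with purified firefly luciferase at 100 ng per well in PBS; test concentration not given here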
Sequence of Luciferin 4-monooxygenase (Photinus pyralis) (P08659 whole entry, looked up): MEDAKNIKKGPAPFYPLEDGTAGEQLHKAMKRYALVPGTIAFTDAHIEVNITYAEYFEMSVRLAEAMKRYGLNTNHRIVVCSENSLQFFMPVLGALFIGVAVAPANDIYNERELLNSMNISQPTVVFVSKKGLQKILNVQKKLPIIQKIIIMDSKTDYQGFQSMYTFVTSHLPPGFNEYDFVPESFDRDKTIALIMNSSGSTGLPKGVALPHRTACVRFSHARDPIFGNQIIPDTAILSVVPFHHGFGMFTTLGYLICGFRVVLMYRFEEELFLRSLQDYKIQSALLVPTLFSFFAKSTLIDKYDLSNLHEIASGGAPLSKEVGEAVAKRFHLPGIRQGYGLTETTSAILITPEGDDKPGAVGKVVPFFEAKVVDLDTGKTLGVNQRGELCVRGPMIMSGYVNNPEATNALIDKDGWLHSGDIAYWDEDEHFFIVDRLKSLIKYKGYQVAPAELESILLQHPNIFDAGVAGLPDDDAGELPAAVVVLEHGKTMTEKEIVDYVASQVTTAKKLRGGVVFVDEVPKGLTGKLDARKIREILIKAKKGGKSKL

Sequence of Albumin (Bos taurus) (P02769 whole entry, looked up): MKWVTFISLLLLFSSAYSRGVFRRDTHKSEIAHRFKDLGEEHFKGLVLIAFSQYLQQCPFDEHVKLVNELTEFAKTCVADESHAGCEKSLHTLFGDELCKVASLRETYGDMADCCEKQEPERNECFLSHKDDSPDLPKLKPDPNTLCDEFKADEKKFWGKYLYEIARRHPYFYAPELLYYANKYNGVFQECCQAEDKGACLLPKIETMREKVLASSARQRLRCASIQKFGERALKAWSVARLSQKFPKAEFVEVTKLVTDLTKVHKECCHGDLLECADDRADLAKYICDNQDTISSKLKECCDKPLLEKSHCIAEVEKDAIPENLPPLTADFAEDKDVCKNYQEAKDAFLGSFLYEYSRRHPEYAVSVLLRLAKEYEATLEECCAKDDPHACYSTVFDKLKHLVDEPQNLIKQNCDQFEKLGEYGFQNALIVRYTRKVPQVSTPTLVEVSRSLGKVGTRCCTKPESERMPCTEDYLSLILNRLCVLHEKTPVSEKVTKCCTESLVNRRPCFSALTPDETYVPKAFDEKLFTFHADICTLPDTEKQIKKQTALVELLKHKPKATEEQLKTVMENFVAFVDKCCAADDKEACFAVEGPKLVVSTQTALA
Sequence of Fibroblast growth factor 2 (Homo sapiens) (P09038 whole entry, looked up): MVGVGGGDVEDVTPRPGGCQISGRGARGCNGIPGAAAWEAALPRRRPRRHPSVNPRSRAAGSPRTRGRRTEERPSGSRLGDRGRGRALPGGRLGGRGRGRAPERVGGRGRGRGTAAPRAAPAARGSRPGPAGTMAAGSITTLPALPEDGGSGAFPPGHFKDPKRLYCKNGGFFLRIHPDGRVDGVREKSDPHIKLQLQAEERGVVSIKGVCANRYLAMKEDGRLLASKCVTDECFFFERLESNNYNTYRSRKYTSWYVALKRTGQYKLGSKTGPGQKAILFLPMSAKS
Sequence of Concanavalin-A (Canavalia ensiformis) (P02866 whole entry, looked up): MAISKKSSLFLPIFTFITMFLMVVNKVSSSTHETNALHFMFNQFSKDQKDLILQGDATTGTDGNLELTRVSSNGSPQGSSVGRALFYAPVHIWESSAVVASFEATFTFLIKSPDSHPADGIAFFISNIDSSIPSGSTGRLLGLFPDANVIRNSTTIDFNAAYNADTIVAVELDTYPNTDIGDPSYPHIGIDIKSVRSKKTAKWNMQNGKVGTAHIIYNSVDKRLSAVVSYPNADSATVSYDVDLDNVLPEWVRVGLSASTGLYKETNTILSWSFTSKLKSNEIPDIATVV
Sequence of Follistatin (Homo sapiens) (P19883 whole entry, looked up): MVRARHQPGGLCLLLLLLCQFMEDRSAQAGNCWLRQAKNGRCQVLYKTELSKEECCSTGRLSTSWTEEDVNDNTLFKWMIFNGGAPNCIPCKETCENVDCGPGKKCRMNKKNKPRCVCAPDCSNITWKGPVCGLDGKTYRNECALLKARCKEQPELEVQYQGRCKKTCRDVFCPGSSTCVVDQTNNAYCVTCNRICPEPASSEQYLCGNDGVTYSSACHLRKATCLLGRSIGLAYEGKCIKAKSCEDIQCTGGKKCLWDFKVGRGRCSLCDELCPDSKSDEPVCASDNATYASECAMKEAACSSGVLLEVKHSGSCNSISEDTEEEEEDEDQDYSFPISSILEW
Sequence of Focal adhesion kinase 1 (Homo sapiens) (Q05397 whole entry, looked up): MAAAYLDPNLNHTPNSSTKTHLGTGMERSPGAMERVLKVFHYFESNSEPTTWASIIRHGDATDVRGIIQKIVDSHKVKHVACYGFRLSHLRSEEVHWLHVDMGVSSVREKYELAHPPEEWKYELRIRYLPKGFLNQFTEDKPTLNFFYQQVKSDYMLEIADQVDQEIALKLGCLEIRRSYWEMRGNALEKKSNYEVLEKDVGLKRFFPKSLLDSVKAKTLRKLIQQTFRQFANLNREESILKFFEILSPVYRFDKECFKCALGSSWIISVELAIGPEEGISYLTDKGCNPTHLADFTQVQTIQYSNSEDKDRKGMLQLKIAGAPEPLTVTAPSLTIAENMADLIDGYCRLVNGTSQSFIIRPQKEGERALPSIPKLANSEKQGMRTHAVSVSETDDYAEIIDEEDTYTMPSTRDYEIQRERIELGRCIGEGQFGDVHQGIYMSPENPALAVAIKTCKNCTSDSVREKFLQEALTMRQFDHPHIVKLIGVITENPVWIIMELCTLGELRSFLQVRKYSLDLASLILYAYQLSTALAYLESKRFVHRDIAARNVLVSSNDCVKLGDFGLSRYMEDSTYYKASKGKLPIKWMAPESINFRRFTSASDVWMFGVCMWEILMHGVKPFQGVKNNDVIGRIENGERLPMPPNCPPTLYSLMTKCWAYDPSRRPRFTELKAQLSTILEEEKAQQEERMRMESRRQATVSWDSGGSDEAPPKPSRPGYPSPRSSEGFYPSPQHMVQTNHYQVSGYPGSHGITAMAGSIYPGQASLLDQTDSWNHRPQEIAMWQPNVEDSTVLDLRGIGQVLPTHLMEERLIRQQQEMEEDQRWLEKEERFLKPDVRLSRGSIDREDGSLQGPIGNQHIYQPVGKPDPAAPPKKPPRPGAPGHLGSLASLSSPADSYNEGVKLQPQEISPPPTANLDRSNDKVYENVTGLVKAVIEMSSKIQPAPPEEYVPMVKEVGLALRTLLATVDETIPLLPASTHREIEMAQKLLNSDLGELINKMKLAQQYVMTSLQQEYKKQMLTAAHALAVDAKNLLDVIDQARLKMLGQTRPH

Row | SMILES | composite z-score (Albumin (Bos taurus)) | composite Z-score [1] | composite z-score [2] | composite z-score [3] | composite z-score [4] | composite z-score [5] | composite z-score [6] | composite z-score (Sam68 (KHDRBS1)) | composite z-score [7] | composite z-score [8] | composite z-score [9] | composite z-score [10] | composite z-score [11] | composite z-score [12] | composite z-score [13] | composite z-score [14] | z-score [15] | composite z-score (Lefty1) | composite z-score [16] | z-score [17]
1 | C[C@@H](OCc1ccccc1)C1NC(=O)[C@@]23C(=O)N[C@@H](Cc4ccccc4)C2[C@H](C)[C@@]2(C)O[C@H]2C3/C=C/C/C=C\CNC(=O)[C@@H]2CCCN2C1=O (stereo not given in full) | -0.149 | -0.216 (inactive) | -0.0921 | -0.147 | 0.619 | -0.357 | -0.296 | -0.898 | 0.377 | -0.896 | -0.0278 | -0.443 | -0.709 | -0.632 | 0.0944 | 0.166 | 2.49 | 0.0078 | -0.927 | -1.45 (inactive)
2 | CC(C)C[C@@H]1NC(=O)[C@H]2C[C@@H](C(=O)NCCCC[N+](C)(C)C)[C@@H](c3cccc(OCCO)c3)N2C1=O | 0.252 | 0.331 (inactive) | 0.217 | -0.19 | 0.475 | 1.89 | 0.987 | 0.848 | 0.938 | 0.476 | 3.29 | -0.146 | -0.153 | -0.236 | 1.25 | 1.61 | 1.31 | 1.39 | -0.102 | -1.97 (inactive)
3 | COc1ccc([Si](C)(C)[C@@H]2[C@@H](CCn3cc([C@H](O)c4ccccc4)nn3)O[C@]3(C(=O)N(C)c4c(Br)cc(C)cc43)[C@H]2C)cc1 | -0.0364 | 0.62 (inactive) | -0.129 | -0.118 | -0.273 | -0.525 | -0.129 | -0.849 | -0.254 | -0.679 | 0.18 | -0.773 | -0.501 | -0.59 | 1.19 | 1.44 | 0.517 | -0.166 | 0.397 | -2.15 (inactive)
4 | [N-]=[N+]=NCc1ccccc1C[C@]1(C(=O)NCc2ccccc2)N=C(c2ccc(OCCCO)cc2)O[C@H]1c1ccccc1 | 0.992 | 0.945 (inactive) | 0.2 | 0.139 | 0.396 | 1.85 | 1.45 | 1.16 | -1.4 | 1.09 | 1.67 | 1.18 | 0.445 | 0.813 | -0.257 | -0.0593 | 0.488 | -1.17 | 1.24 | -1.19 (inactive)
5 | O=C(NO)[C@]1(Cc2ccccc2)N=C(c2ccc(OCCCO)cc2)O[C@@H]1c1ccccc1 | 0.847 | -0.876 (inactive) | -0.183 | -0.0909 | 0.678 | -0.359 | 0.0192 | -0.32 | -0.671 | -1.06 | -0.0837 | 0.0707 | -1 | 0.141 | -0.248 | -0.0928 | 2.09 | -0.458 | 0.162 | -2.34 (inactive)
